Hit rate of the full screen: of about 5,500 compounds, about 2,000 (36%) were called active. Another 18% or so got no clear call; they are omitted. No stated cut-off is given here; in the data, active means normalized growth mostly below about 0.91 (no sharp cut-off); inconclusive means no clear call, values can overlap the other calls; inactive means mostly above about 0.92. Some of the results follow.
Assay: chemical genetic growth profiling, strain panel (AID 1159580);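 further: tested at 20 µM; growth read once vehicle control cultures reached saturation at 30 °C; 1 = growth at the plate median or of vehicle wells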
Settings: S. cerevisiae deletion strains, growth OD

Measured: normalized growth

CC(O)C(C)OC(=O)[C@@H]1C[C@@H]2c3cccc4c3c(cn4C(C)C)C[C@H]2N(C)C1 (stereo partly drawn)
inactive: locus YAL040C, strain CLN3, stronger effect = lower value 0.977 | locus YCL061C, strain MRC1 (second series), stronger effect = lower value 0.98 | locus YDR363W, strain ESC2, stronger effect = lower value 0.996 | locus YER002W, strain NOP16, stronger effect = lower value 1 | locus YNL175C, strain NOP13, stronger effect = lower value 1 | locus YNL197C, strain WHI3, stronger effect = lower value 0.991 | locus YNL224C, strain SQS1, stronger effect = lower value 1.01 | locus YNL322C, strain KRE1, stronger effect = lower value 0.973 | locus YOR083W, strain WHI5 (second series), stronger effect = lower value 0.99 | locus YPL055C, strain LGE1, stronger effect = lower value 1

C[C@@H]1CC2C3CCC4=CC(=O)C=C[C@]4(C)[C@@]3(F)[C@@H](O)C[C@]2(C)[C@@]1(O)C(=O)CO (stereo partly drawn)
inactive: locus YAL021C, strain ccr4, stronger effect = lower value 0.96 | locus YAL026C, strain drs2, stronger effect = lower value 0.988 | locus YAL030W, strain snc1, stronger effect = lower value 0.969 | locus YBL061C, strain skt5, stronger effect = lower value 0.976 | locus YBR009C, strain hhf1, stronger effect = lower value 0.989 | locus YBR023C, strain chs3, stronger effect = lower value 0.999 | locus YBR171W, strain sec66, stronger effect = lower value 0.947 | locus YBR231C, strain swc5, stronger effect = lower value 0.978 | locus YBR279W, strain paf1, stronger effect = lower value 1 | locus YCL011C, strain gbp2, stronger effect = lower value 0.988 | locus YCL016C, strain dcc1, stronger effect = lower value 1.03 | locus YCL069W, strain vba3, stronger effect = lower value 0.975 | locus YCR088W, strain abp1, stronger effect = lower value 0.978 | locus YDL005C, strain med2, stronger effect = lower value 0.966 | locus YDL040C, strain nat1, stronger effect = lower value 0.964 | locus YDR001C, strain nth1, stronger effect = lower value 0.966 | locus YDR069C, strain doa4, stronger effect = lower value 0.96 | locus YDR137W, strain rgp1, stronger effect = lower value 1.02 | locus YDR159W, strain sac3, stronger effect = lower value 0.968 | locus YDR195W, strain ref2 0.948 | locus YDR297W, strain sur2, stronger effect = lower value 0.988 | locus YDR334W, strain swr1, stronger effect = lower value 0.957 | locus YDR335W, strain msn5, stronger effect = lower value 0.976 | locus YDR392W, strain spt3, stronger effect = lower value 1.06 | locus YEL003W, strain gim4, stronger effect = lower value 0.973 | locus YEL037C, strain rad23, stronger effect = lower value 0.974 | locus YEL061C, strain CIN8 (second series), stronger effect = lower value 0.976 | locus YER015W, strain faa2, stronger effect = lower value 0.995 | locus YER016W, strain bim1, stronger effect = lower value 1.03 | locus YER111C, strain swi4, stronger effect = lower value 0.971 | locus YER155C, strain BEM2 (second series), stronger effect = lower value 0.958 | locus YFR010W, strain ubp6, stronger effect = lower value 0.958 | locus YGL167C, strain pmr1, stronger effect = lower value 0.957 | locus YGL173C, strain kem1, stronger effect = lower value 0.964 | locus YGL227W, strain vid30, stronger effect = lower value 0.987 | locus YGL240W, strain doc1, stronger effect = lower value 0.966 | locus YGL253W, strain hxk2, stronger effect = lower value 1 | locus YHR013C, strain ard1, stronger effect = lower value 0.995 | locus YHR027C, strain rpn1, stronger effect = lower value 0.993 | locus YHR030C, strain SLT2, stronger effect = lower value 1.02 | locus YHR079C, strain IRE1, stronger effect = lower value 1.01 | locus YHR142W, strain chs7, stronger effect = lower value 0.948 | locus YJL092W, strain hpr5, stronger effect = lower value 0.964 | locus YJL095W, strain BCK1 (second series), stronger effect = lower value 0.967 | locus YJL095W, strain BCK1, stronger effect = lower value 1.02 | locus YJL115W, strain asf1, stronger effect = lower value 0.976 | locus YJL129C, strain trk1, stronger effect = lower value 0.976 | locus YJL154C, strain vps35, stronger effect = lower value 0.951 | locus YJL164C, strain tpk1, stronger effect = lower value 1.01 | locus YJL166W, strain qcr8, stronger effect = lower value 0.916 | locus YJR066W, strain TOR1, stronger effect = lower value 0.997 | locus YKL160W, strain elf1, stronger effect = lower value 0.989 | locus YKR026C, strain gcn3, stronger effect = lower value 0.98 | locus YKR091W, strain srl3, stronger effect = lower value 0.961 | locus YLL001W, strain dnm1, stronger effect = lower value 0.911 | locus YLL026W, stronger effect = lower value 0.985 | locus YLL041C, strain sdh2, stronger effect = lower value 0.972 | locus YLR027C, strain aat2, stronger effect = lower value 0.976 | locus YLR113W, strain HOG1, stronger effect = lower value 1.03 | locus YLR221C, strain rsa3, stronger effect = lower value 1.02 | locus YLR258W, strain gsy2, stronger effect = lower value 0.987 | locus YLR262C, strain YPT6 (second series), stronger effect = lower value 0.943 | locus YLR320W, strain mms22, stronger effect = lower value 1 | locus YLR342W, strain FKS1, stronger effect = lower value 0.951 | locus YLR357W, strain rsc2, stronger effect = lower value 0.966 | locus YLR370C, strain arc18, stronger effect = lower value 0.996 | locus YLR384C, strain iki3, stronger effect = lower value 0.982 | locus YML120C, strain ndi1, stronger effect = lower value 0.969 | locus YMR058W, strain fet3, stronger effect = lower value 0.981 | locus YMR125W, strain sto1, stronger effect = lower value 0.951 | locus YMR129W, stronger effect = lower value 0.993 | locus YMR205C, strain PFK2, stronger effect = lower value 0.969 | locus YMR231W, strain pep5, stronger effect = lower value 0.96 | locus YNL071W, strain lat1, stronger effect = lower value 0.971 | locus YNL183C, strain NPR1, stronger effect = lower value 0.965 | locus YNL209W, strain ssb2, stronger effect = lower value 0.997 | locus YNL248C, strain rpa49, stronger effect = lower value 1.01 | locus YNL322C, strain KRE1 (second series), stronger effect = lower value 0.962 | locus YNR049C, strain mso1, stronger effect = lower value 0.984 | locus YOR001W, strain rrp6, stronger effect = lower value 0.976 | locus YOR070C, strain gyp1, stronger effect = lower value 0.997 | locus YOR080W, strain dia2, stronger effect = lower value 0.948 | locus YOR083W, strain WHI5, stronger effect = lower value 0.968 | locus YOR106W, strain vam3, stronger effect = lower value 0.933 | locus YOR231W, strain MKK1, stronger effect = lower value 1.01 | locus YOR265W, strain rbl2, stronger effect = lower value 0.986 | locus YOR270C, strain vph1, stronger effect = lower value 0.955 | locus YOR290C, strain snf2, stronger effect = lower value 1.02 | locus YPL051W, strain arl3, stronger effect = lower value 1.01 | locus YPL078C, strain atp4, stronger effect = lower value 0.928 | locus YPL106C, strain sse1, stronger effect = lower value 0.981 | locus YPL240C, strain hsp82, stronger effect = lower value 0.98 | locus YPL256C, strain CLN2, stronger effect = lower value 1.01

Source: PubChem BioAssay AID1159580 (chemical genetic matrix, 2015)
